Rows were chosen to be rich in hits. Some 2.4% of all compounds tested hit in one or more screens of this group.
GLP1R inv ag – acts as inverse agonist at human GLP-1 receptor. P43220. HEK293 GLP-1R CRE-luciferase, luminescence, 24 h; GLP-1R form is constitutively active. Potency, µM (titrated, usually from 38.3 µM), for the others: at the highest dose activity change, negative = inhibition, usual class: inhibitors. 1.6% of 410,000 active; further: potency means the concentration at half of the fitted maximal effect; on the % scale 0 is the no-effect control and ±100 the full control effect; nearly all actives have a fitted effect of over 55% in size
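Inverse agonists were sought by their lowering of basal cAMP reporter luciferase output in HEK293 cells stably carrying constitutively active human GLP-1R, after 24 h compound treatment.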
TRHR ag – TRH receptor (human) agonism. P34981. TRHR cells, calcium flux fluo-8, FDSS agonist mode. activation, % at 2 µM. 0.18% of 360,000 active. AID 493084; in the data active means activation above about 30%; further: 0% is about no effect
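In this calcium-flux screen, cells bearing human TRHR are dye-loaded with fluo-8, baselined for 10 cycles, then exposed to library compounds; positive kinetic calcium responses during the agonist phase mark hits, with TRH as control.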
GLP1R cytotox – cytotoxicity in counter-screen for GLP-1R inverse agonists; HEK293 cAMP-luciferase reporter cells, luminescence, 24 h; Potency, µM (highest dose often 38.3 µM), for the others: at the highest dose activity change, negative = inhibition, usual class: inhibitors; 0.13% of 410,000 active; AID 624418;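 further: loss of luciferase light is scored as toxicity; potency means the concentration at half of the fitted maximal effect; on the % scale 0 is the no-effect control and ±100 the full control effect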
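MLSMR compounds, 24 hr on cells at 37 deg C/5% CO2; luminescence after luciferase reagent (12 min RT). Inhibition counted as the undesired cytotoxic outcome.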
PTHR1 ag – PTHR1 (human) receptor agonism; Q03431; HEK293 GP2 PTHR1 cells, GloSensor cAMP luminescence, 1 h; Potency, µM (series often up to 115 µM), for inactives: at the top dose activation, usual class: activators; 0.075% of 410,000 active; further: potency means the concentration at half of the fitted maximal effect; nearly all actives have a fitted effect of over 55% in size
Target sequence (Q03431 whole entry, looked up): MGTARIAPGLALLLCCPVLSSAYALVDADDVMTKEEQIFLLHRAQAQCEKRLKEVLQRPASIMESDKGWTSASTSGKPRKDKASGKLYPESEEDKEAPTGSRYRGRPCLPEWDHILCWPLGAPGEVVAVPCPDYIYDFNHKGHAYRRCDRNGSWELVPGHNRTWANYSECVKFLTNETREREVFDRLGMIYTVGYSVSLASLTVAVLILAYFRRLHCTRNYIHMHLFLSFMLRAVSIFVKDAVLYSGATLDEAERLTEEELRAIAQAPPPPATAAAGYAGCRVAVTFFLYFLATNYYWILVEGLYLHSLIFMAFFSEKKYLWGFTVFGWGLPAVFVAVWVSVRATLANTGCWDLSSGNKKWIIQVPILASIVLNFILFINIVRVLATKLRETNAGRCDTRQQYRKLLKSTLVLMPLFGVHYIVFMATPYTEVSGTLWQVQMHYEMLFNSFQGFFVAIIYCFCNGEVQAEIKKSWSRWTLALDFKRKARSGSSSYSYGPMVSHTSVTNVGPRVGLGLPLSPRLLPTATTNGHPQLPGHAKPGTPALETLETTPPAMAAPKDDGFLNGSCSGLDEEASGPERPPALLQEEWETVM
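HEK-293-derived GP2 cells expressing PTHR1 and a GloSensor cAMP reporter, 3,000/well, plated overnight, given luciferin plus IBMX (each 0.5 mM as added) for 1 h at 37 °C, then compound for 1 h at 37 °C. Luminescence was read after 15 min at room temperature.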
TRHR enhancer – allosteric enhancers of human TRH receptor. P34981. TRHR cells, fluo-8 calcium fluorescence, EC20 TRH enhancement. enhancement, % at 2 µM. 0.66% of 360,000 active. AID 493056; in the data active means enhancement above about 30%; further: 0% is about no effect
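TRHR-expressing cells loaded with fluo-8 calcium dye were read kinetically (ex 480/em 530) during compound addition, then stimulated with an EC20 of TRH (10 nM final). Enhancement of the Gq-mediated intracellular calcium response was scored.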
GLP1R ag – agonists of human GLP-1 receptor | P43220 | HEK293 GLP-1R CRE-luciferase, luminescence, 4-6 h; cells express a hypersensitive GLP-1R form | Potency, µM (doses to about 45.6 µM), inactives show at the highest dose activation, most hits filed as activators | 0.007% of 380,000 active; further: potency means the concentration at half of the fitted maximal effect; % of control where 0% means no effect
An asterisk follows results filed as active; i = inactive; ? = inconclusive; . = not tested or not shown; ! = a repeat was not active; [ ] = remark or other dose. Unless noted, the call rests on the fitted dose curve; in most records, active means well fitted curve in the direction sought with a large enough effect; inconclusive means small, poorly fitted or top-dose-only effect, or another doubt; inactive means no such curve, though single readings can be large; an effect the other way counts as inactive or inconclusive.

SMILES	GLP1R inv ag	TRHR ag	GLP1R cytotox	PTHR1 ag	TRHR enhancer	GLP1R ag
COc1ccc(C(=O)NC(NC(=S)Nc2ccc(S(N)(=O)=O)cc2)C(Cl)(Cl)Cl)cc1 (stereo not given)	3.16µM*	0.2	-6.5%	i	18.7	0.3%
COc1ccc(NC(=O)C2CCN(c3cc(C)nc(-c4ccccc4)n3)CC2)cc1	?	-0.5	?	-25.5%	0.6	-6.4%
O=C(NC(=S)Nc1ccc(F)c(Cl)c1)C1CC1	?	0.2	?	-26.6%	-4.0	16.7%
CCC1Nc2ncnc(N3CCCCC3)c2N(Cc2ccc(Cl)cc2)C1=O (stereo not given)	10µM*!	.	-36.1%	-48.9%	.	-0.8%
O=C(NCC1CC1)c1ccccc1Cl	8.5%	0.0	1.3%	i	7.7	4.4%
COc1cccc(OCCn2cccc2/C=C2/C(=N)N3OC(C)=CC3=NC2=O)c1	15.3%	0.2	2.2%	-1.0%	-0.5	0.6%
CCN1CCc2c(sc(NC(=O)Cc3ccccc3)c2C(N)=O)C1	6.8%	0.7	24.5%	i	6.6	5.4%
COc1ccccc1/C=C/C(=O)Nc1cccc(S(=O)(=O)NC2=NCCCCC2)c1	2.3%	0.6	-1.6%	-19.5%	-7.0	-1.8%
CN1CCN(CCC(=O)N2c3ccccc3Sc3ccc(Cl)cc32)CC1	?	0.3	?	-12.4%	-5.6	2.9%
O=C(O)CN1C(=O)NC2(CCCc3ccccc32)C1=O (stereo not given)	-10.0%	1.0	?	-18.6%	1.9	0.5%
Cn1c(=O)nc2n(Cc3ccccc3)c3ccccc3cc-2c1=O	16.8%	-0.3	146.3%	-7.1%	30.7*	15.8%
C/C(=N\NC(=S)NCc1ccccc1)c1cccc(Br)c1	8.91µM*	1.0	?	-1.4%	16.0	27.0%
O=C(CC1C(=O)NCCN1C(=O)c1ccc(Cl)cc1)Nc1ccc(F)cc1 (stereo not given)	-2.0%	0.7	0.9%	i	-5.4	-10.9%
CC(C)(C)CC(C)(C)NCC(O)COc1c(F)cc(Br)cc1F (stereo not given)	10µM*	1.9	-4.7%	-12.4%	21.2	-19.7%
c1ccc(-c2cc3nc(NCC4CC4)nc(NCC4CCCCC4)c3s2)cc1	2µM*	.	?	-73.6%	.	-4.7%
COc1ccc(C(=O)NC(=S)Nc2ccc(S(N)(=O)=O)cc2)cc1	21.0%	-1.7	2.9%	i	0.4	1.1%
Cc1ccc(-c2cc(C(=O)Nc3ccc(S(=O)(=O)N4CC(C)OC(C)C4)cc3)[nH]n2)c(O)c1 (stereo not given)	1.12µM*	1.1	-13.3%	-37.7%	-4.7	5.7%
N#CCSc1nc2c(c(=O)n1Cc1ccco1)C1(CCCC1)Cc1ccccc1-2	5.62µM*	0.3	-11.7%	-55.0%[57.5 µM]	12.2	7.4%
COc1ccccc1NC(=O)C(=O)NCC(c1ccco1)N1CCc2ccccc2C1 (stereo not given)	?	0.4	1.0%	i	6.9	-31.8%
CCCC(=O)Nc1cccc(Oc2ccc3c(c2)C(=O)NC3=O)c1	15.6%	-0.9	-9.3%	-0.3%	34.6*	7.5%
Cc1ccc2oc3nc(C)c(C(=O)O)cc3c(=O)c2c1	19.3%	0.8	4.4%	i	-2.9	-2.1%
O=C1OC(c2ccccc2)(c2ccccc2)c2ccccc21	7.94µM*	.	17.2%	-33.3%	.	11.7%
O=C(Nc1ccccc1C(F)(F)F)Nc1cccc2ccccc12	-29.6%	-0.3	-12.2%	i	2.3	-12.5%
CCCOc1ccc(CCc2n[nH]c(=S)n2-c2ccccc2)cc1	-16.4%	-0.9	?	-13.5%	3.9	13.6%
O=C(C1CN(C(=O)c2cc3cc(Cl)ccc3o2)c2ccccc2O1)N1CCCCC1 (stereo not given)	11.2µM*	-0.2	-30.8%	-41.6%	-2.8	-24.6%
SMILES	GLP1R inv ag	TRHR ag	GLP1R cytotox	PTHR1 ag	TRHR enhancer	GLP1R ag
OCCN1CCN(c2nc(-c3ccccc3)c3cc(Cl)ccc3n2)CC1	3.55µM*	3.1	117.3%	-17.5%	25.3	-19.8%
Cc1cc(O)c(-c2cc(C(=O)Nc3ccc(S(=O)(=O)N4CCOCC4)cc3)[nH]n2)cc1C	-25.9%	0.6	-54.5%	?	3.8	-18.5%
Cc1cc(C)n(-c2nc3ccccc3nc2N2CCC(C)CC2)n1	0.0%	0.4	27.9%	i	-15.8	-1.2%
Cc1ccccc1CC1(CO)CCCN(Cc2ccn[nH]2)C1 (stereo not given)	?	0.2	-3.4%	i	-4.6	5.7%
COc1ccc(-n2c(SCc3nc(-c4ccc(C)cc4)no3)nnc2-c2ccccc2)cc1	-0.2%	0.8	-5.6%	i	6.0	.
Cc1ccsc1/C=N/Nc1nc(=O)[nH]nc1C	3.55µM*	0.0	?	-13.3%	1.8	-0.3%
CCNC(=O)C[C@@H]1CC[C@H]2[C@@H](COC[C@H](O)CN2C(=O)C2CC2)O1	19.0%	.	-16.6%	i	.	.
O=C(Cn1c(=O)oc2ccccc21)Nc1nnc(N2CCCCCC2)s1	4.2%	-0.7	-28.6%	-21.4%	30.4*	-2.4%
COc1cc(C(=O)Nc2ccc(C(C)=O)cc2)c(Br)c(OC)c1OC	23.5%	-0.6	4.2%	-19.9%	-2.0	0.0%
CCN1CCc2c(sc(NC(=O)Nc3ccc(Cl)c(Cl)c3)c2C(N)=O)C1	?	159.2*	156.0%	-17.0%	-19.8	1.6%
COc1ccc(-c2nc3c(C(=O)NCCN(C)C)cccc3c3ccccc23)cc1	10µM*	.	?	i	.	-23.5%
CCCc1nc(SCC(=O)Nc2ccc(N3CCOCC3)cc2)c2ccccc2n1	38.5%	0.6	10.8%	-1.0%	2.3	-0.6%
C(=C\c1ccccc1)/CSc1nnc(-c2ccccc2)n1Cc1ccco1	7.08µM*	0.8	-29.8%	-25.4%	-5.0	7.1%
O=C(OCc1cn([C@H]2CN(C(=O)C3CCCCC3)[C@@H](c3ccc(Cl)cc3)C[C@@H]2O)nn1)c1ccccc1	11.2µM*	.	-16.7%	-34.0%	.	1.1%
NC(=O)c1c(NC(=O)c2c(F)cccc2F)sc2c1CCN(Cc1ccccc1)C2	2.9%	49.2*	18.3%	-41.3%	5.8	7.1%
CC(C)c1ccc(N2C(=O)/C(=C/N(C)C)SC2=S)cc1	?	47.1*	3.4%	i	14.2	-2.3%
